Sampled rows, rich in hits. Any-hit rate of the full collection: about 12%.
BAZ2B block – inhibitors of human BAZ2B bromodomain. 360,000 tested, 4.4% active. Q9UIF8. AlphaScreen BAZ2B-H3K14Ac peptide displacement. Potency, µM (doses to about 114 µM), actives largely listed as inhibitors; also: nearly all actives have a fitted effect of over 60% in size
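Inhibition is scored as reduced AlphaScreen emission. The BAZ2B/b-H3(5-23)K14Ac complex (50 nM each) in PBS pH 7.4, 0.01% Tween-20 meets compound (up to 110 uM) for 30 min at RT before bead addition.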
HP1b binding inh – HP1-beta chromodomain-methylated histone interaction inhibition; AlphaScreen HP1-beta / biotin-H3K9me3 peptide binding; Potency, µM (series often up to 114 µM), hits mostly inhibitors; 390,000 tested, 0.56% active; also: nearly all actives have a fitted effect of over 70% in size
Target sequence (P83916 whole entry, looked up): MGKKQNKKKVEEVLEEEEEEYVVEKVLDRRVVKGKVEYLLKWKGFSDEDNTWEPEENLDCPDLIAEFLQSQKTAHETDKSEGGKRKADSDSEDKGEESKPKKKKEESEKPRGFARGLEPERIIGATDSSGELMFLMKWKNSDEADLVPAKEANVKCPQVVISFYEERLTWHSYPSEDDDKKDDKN
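AlphaScreen: HP1-beta (50 nM) preformed 30 min with biotin-H3(1-18)K9me3 peptide (50 nM) in PBS pH 7.4, 0.01% Tween-20. Compound added for 30 min at RT, then streptavidin donor/nickel chelate acceptor beads (10 ug/mL) for 30 min.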
G9a inh – blocks human histone lysine methyltransferase G9a; Q96KQ7; G9a H3K9 monomethylation, AlphaScreen, 2 h; Potency, µM (doses to about 102 µM), most hits filed as inhibitors; 350,000 tested, 8.8% active; AID 504332; also: nearly all actives have a fitted effect of over 75% in size
Target sequence (Q96KQ7 913-1193 limits assumed): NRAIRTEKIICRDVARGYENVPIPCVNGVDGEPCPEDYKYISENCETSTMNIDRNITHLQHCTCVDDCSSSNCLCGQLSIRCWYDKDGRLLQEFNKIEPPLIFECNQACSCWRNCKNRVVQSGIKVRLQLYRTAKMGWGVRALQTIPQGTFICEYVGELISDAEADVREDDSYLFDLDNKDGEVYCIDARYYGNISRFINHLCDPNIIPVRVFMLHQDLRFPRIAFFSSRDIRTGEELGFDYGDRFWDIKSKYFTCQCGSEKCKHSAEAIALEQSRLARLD
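Signal arises when biotinylated H3K9 peptide, once monomethylated, bridges streptavidin donor and antibody-captured acceptor beads. Enzyme at 20 nM was preincubated 15 min with test compounds; peptide 500 nM and SAM 20 uM then reacted for 2 h.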
JMJD2A Tudor inh – blocks the human JMJD2A Tudor domain | O75164 | AlphaScreen JMJD2A-Tudor / H3K4me3 peptide binding | Potency, µM (series often up to 114 µM), actives largely listed as inhibitors | 390,000 tested, 4.4% active; also: nearly all actives have a fitted effect of over 50% in size
PLK1 PBD inh – inhibitors of human PLK1 polo-box domain binding. 360,000 tested, 2.8% active. P53350. Potency, µM, hits mostly inhibitors. Plk1 PBD binding of FITC phosphopeptide, fluorescence polarization. AID 720504; also: series mostly up to about 57 µM; nearly all actives have a fitted effect of over 65% in size
Sfp PPTase inh – Sfp phosphopantetheinyl transferase inhibition | Q9F4F7 | Biochemical Sfp PPTase activity, qHTS | Potency, µM, most hits filed as inhibitors | 310,000 tested, 3.5% active;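 also: the enzyme is Sfp with the accession as filed and its product quenches rhodamine fluorescence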
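Sfp 15 nM + cpd, 15 min RT; start w/ rhodamine-CoA 5 uM, BHQ-2-YbbR 12.5 uM (final); 50 mM Hepes pH 7.6, 10 mM MgCl2, 0.01% NP-40, 0.01% BSA; read 525/598 nm at 0 and 30 min.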
Of the large screens only hits and unclear results are named; the others gave an inactive call; ! = a repeat was not active. Calls follow the shape of the dose curve; as a rule, active = well fitted curve in the direction sought with a large enough effect; inconclusive = small, poorly fitted or top-dose-only effect, or another doubt; inactive = no such curve, though single readings can be large; an effect the other way counts as inactive or inconclusive.

O=C(NC(=S)Nc1cc(-c2nc3ccccc3[nH]2)ccc1Cl)c1ccc2c(c1)OCO2	G9a inh 45µM, PLK1 PBD inh 24µM, Sfp PPTase inh inconclusive
Cc1ccc(OCCNCC(O)COc2ccccc2)cc1 (centres undefined)	BAZ2B block 50µM, G9a inh inconclusive, JMJD2A Tudor inh 56µM
O=C(c1ccc(NS(=O)(=O)c2ccc(F)cc2)cc1)N1CCCCC1	G9a inh 45µM (no result: Sfp PPTase inh)
COc1cccc(C(=O)/C=C/c2ccc(N3CCCCC3)c([N+](=O)[O-])c2)c1	BAZ2B block 10µM, HP1b binding inh inconclusive, G9a inh 7.1µM, JMJD2A Tudor inh 40µM
Cc1cc(Cl)ccc1OCC(=O)N(Cc1ccco1)c1c(N)n(Cc2ccccc2)c(=O)[nH]c1=O	none (no result: BAZ2B block, G9a inh, Sfp PPTase inh)
CCOc1cc(N2CCOCC2)c(OCC)cc1NC(=O)Cc1ccccc1	BAZ2B block inconclusive (no result: G9a inh)
Cc1cccc(OCc2n[nH]c(=S)n2Cc2ccccc2)c1	G9a inh 17.8µM, JMJD2A Tudor inh inconclusive, PLK1 PBD inh inconclusive
O=[N+]([O-])c1ccc(-c2cc(-c3ccc(Cl)cc3)n[nH]2)cc1	G9a inh 25µM, JMJD2A Tudor inh inconclusive, PLK1 PBD inh 3µM
Oc1c(CN2CCOCC2)cc(COCc2ccccc2)c2cccnc12	BAZ2B block 11µM, G9a inh inconclusive, JMJD2A Tudor inh 25µM
COc1ccc(-n2nnnc2SCC(=O)N2CCCC2)cc1OC	none
CCc1ccc(CN2CCC(n3nccc3NC(=O)c3ccccc3)CC2)o1	none
COC(=O)c1ccccc1NC(=O)c1nc(S(=O)(=O)Cc2ccccc2)ncc1Cl	PLK1 PBD inh inconclusive
Cn1c(CCC(=O)O)nc2cc(S(=O)(=O)N3CCCCC3)ccc21	G9a inh inconclusive, PLK1 PBD inh 27µM (no result: Sfp PPTase inh)
Oc1c(CN2CCN(c3ccccc3)CC2)cc(Br)c2cccnc12	BAZ2B block inconclusive
O=C(COC(=O)c1nc(Cl)c(Cl)c(Cl)c1Cl)c1ccc[nH]1	G9a inh 14µM (no result: Sfp PPTase inh)
Cc1cc(C(=O)OCC(=O)NCCc2ccccc2)c2ccccc2n1	none (no result: Sfp PPTase inh)
Cn1nc(C(=O)Nc2nc3ccccc3[nH]2)c2ccccc2c1=O	none
O=C(CCCN1C(=O)/C(=C/c2ccco2)SC1=S)Nc1ccccc1C(=O)O	BAZ2B block 40µM, JMJD2A Tudor inh 89µM, PLK1 PBD inh inconclusive, Sfp PPTase inh 50µM (no result: G9a inh)
CCN(Cc1ccccc1)C(=O)c1cc2c(OC)c(OC)c(OC)cc2[nH]1	BAZ2B block inconclusive
Cc1ccc(C)c(N2CCN(CCCNC(=O)Cn3cccc3C(=O)c3ccccc3C)CC2)c1	JMJD2A Tudor inh inconclusive
CCOc1ccccc1NC(=O)c1cnc2n(c1=O)CCS2	G9a inh 79µM
O=C(c1cc2ccccc2cc1O)N1CCN(c2ccccn2)CC1	G9a inh inconclusive
CC(C)CCN(CC(=O)NC1CCCC1)C(=O)C(=O)Nc1ccc2c(c1)OCCO2	none
O=C(NNC(=O)C1CC1)c1cc(=O)[nH]c2ccccc12	none (no result: BAZ2B block, G9a inh, Sfp PPTase inh)
Cc1cc(Cl)ccc1C(O)c1ncc(-c2ccc3ccccc3c2)[nH]1 (centres undefined)	none (no result: BAZ2B block, HP1b binding inh, G9a inh, JMJD2A Tudor inh, Sfp PPTase inh)
COc1ccccc1N1CCN(Cc2c[nH]c3ccccc23)CC1	none
Cc1cccc(C)c1NC(=O)CNC(=O)c1cccnc1	G9a inh 79µM
COc1ccc(N2CCN(C3CCCCC3NS(=O)(=O)c3ccc(Cl)cc3)CC2)cc1 (centres undefined)	BAZ2B block 10µM, JMJD2A Tudor inh inconclusive (no result: G9a inh)
Cc1ccc(CNC(=O)CCc2nnc(Cc3ccc(-c4ccccc4)cc3)o2)o1	Sfp PPTase inh 22µM
O=C(NC(NC(=S)Nc1ccccc1C(=O)O)C(Cl)(Cl)Cl)c1ccco1 (centres undefined)	G9a inh 10µM, JMJD2A Tudor inh 79.4µM, PLK1 PBD inh 21.2µM, Sfp PPTase inh 39.8µM
CCOc1ccc(OCCOc2cccc(C(F)(F)F)c2)cc1	none
CCOc1ccc(C(=O)Nc2c(C(=O)Nc3ccccc3F)oc3ccccc23)cc1OCC	none (no result: PLK1 PBD inh, Sfp PPTase inh)
C=C[C@](C)(O)CCC1C(=C)CC(O)C2C(C)(C)CCCC12C (some centres undefined)	none (no result: BAZ2B block, HP1b binding inh, G9a inh, JMJD2A Tudor inh, PLK1 PBD inh)
Cc1nc(NC(=O)CSc2cc(C)c3ccccc3n2)c(Cl)cc1Cl	G9a inh 45µM, PLK1 PBD inh inconclusive, Sfp PPTase inh inconclusive
COCCNC(=O)CCC(=O)NNc1nc2ccccc2c2nc(C)nn12	JMJD2A Tudor inh 79µM
O=C(CS(=O)Cc1ccco1)NCC=CCOc1cc(CN2CCCCC2)ccn1 (centres undefined)	G9a inh inconclusive (no result: BAZ2B block, HP1b binding inh, JMJD2A Tudor inh, PLK1 PBD inh)
NC(=O)c1nsc(C(=O)N(Cc2ccc(F)cc2)C(C(=O)NCC2CCCO2)c2ccc(O)cc2)c1N (centres undefined)	none
COCCN(C(=O)c1ccc(OCC(C)C)cc1)c1c(N)n(Cc2ccccc2)c(=O)[nH]c1=O	G9a inh 35µM (no result: Sfp PPTase inh)
CCOc1ccc2c(ccc(/C=C/c3cc(C)c4cccnc4c3O)[n+]2C)c1	HP1b binding inh inconclusive, JMJD2A Tudor inh 10µM (no result: BAZ2B block, G9a inh, Sfp PPTase inh)
COc1cc(C2c3c(n[nH]c3C)C(=O)N2c2ccc(C)cc2)ccc1O (centres undefined)	G9a inh 50µM, PLK1 PBD inh inconclusive
O=[N+]([O-])c1cccc(CN(CCO)Cc2ccccc2)c1	none (no result: G9a inh)
CCCn1c(N)c(N(CCOC)C(=O)c2ccc(N3CCCC3=O)cc2)c(=O)[nH]c1=O	G9a inh 56µM (no result: Sfp PPTase inh)
COc1ccc(N2CCN(C(c3ccco3)c3sc4nc(C)nn4c3O)CC2)cc1 (centres undefined)	BAZ2B block inconclusive, G9a inh 45µM
CCn1c(=O)sc2cc(NS(=O)(=O)c3ccc(C)cc3)ccc21	none (no result: PLK1 PBD inh, Sfp PPTase inh)
O=C1c2ccccc2C(=O)N1c1ccccc1	none (no result: BAZ2B block, G9a inh, Sfp PPTase inh)
CN1CCC(NCCC(c2ccc(F)cc2)c2ccc(Cl)cc2)CC1 (centres undefined)	BAZ2B block 50µM, G9a inh 25µM, JMJD2A Tudor inh 0.71µM, Sfp PPTase inh inconclusive
O=C1OCC/C1=C\NCCCCCCCCN/C=C1\CCOC1=O	none (no result: BAZ2B block, HP1b binding inh, G9a inh, JMJD2A Tudor inh, Sfp PPTase inh)
Nc1nc(N2CCN(C(=O)c3ccco3)CC2)nc2ccccc12	G9a inh inconclusive
COc1ccc(NC(=O)COC(=O)CCCc2c[nH]c3ccccc23)cc1	BAZ2B block 50µM, G9a inh inconclusive
S=C(Nc1ccccc1)Nc1nccs1	G9a inh 27µM!, JMJD2A Tudor inh inconclusive, Sfp PPTase inh inconclusive
CC1=C(C#N)C(c2cccnc2)C2=C(N1)c1ccccc1C2=O (centres undefined)	G9a inh 35.5µM

Compound activity as filed in PubChem.
